Assay results taken from PubChem BioAssay AID588590 (National Center for Advancing Translational Sciences (NCATS), 2011).
Among all 390,000 compounds or so, about 4,000 (1%) were called active. Not shown: some 7% with an inconclusive outcome. Calls come from the whole dose curve; as a rule, active = well fitted inhibition curve with a large enough effect; inconclusive = small, poorly fitted or top-dose-only effect, or another doubt; inactive = no such curve, though single readings can be large or run the other way. Many of the other results were omitted from the sample, so actives are more common in it than they were.

target: DNA polymerase iota (Homo sapiens) (UniProt Q9UNA4); test: qHTS for Inhibitors of Polymerase Iota; settings: Pol iota fluorescent replication assay, 10 min; series mostly up to 115 µM; activity, negative = inhibition: at the top concentration
Sequence (Q9UNA4 whole entry, looked up): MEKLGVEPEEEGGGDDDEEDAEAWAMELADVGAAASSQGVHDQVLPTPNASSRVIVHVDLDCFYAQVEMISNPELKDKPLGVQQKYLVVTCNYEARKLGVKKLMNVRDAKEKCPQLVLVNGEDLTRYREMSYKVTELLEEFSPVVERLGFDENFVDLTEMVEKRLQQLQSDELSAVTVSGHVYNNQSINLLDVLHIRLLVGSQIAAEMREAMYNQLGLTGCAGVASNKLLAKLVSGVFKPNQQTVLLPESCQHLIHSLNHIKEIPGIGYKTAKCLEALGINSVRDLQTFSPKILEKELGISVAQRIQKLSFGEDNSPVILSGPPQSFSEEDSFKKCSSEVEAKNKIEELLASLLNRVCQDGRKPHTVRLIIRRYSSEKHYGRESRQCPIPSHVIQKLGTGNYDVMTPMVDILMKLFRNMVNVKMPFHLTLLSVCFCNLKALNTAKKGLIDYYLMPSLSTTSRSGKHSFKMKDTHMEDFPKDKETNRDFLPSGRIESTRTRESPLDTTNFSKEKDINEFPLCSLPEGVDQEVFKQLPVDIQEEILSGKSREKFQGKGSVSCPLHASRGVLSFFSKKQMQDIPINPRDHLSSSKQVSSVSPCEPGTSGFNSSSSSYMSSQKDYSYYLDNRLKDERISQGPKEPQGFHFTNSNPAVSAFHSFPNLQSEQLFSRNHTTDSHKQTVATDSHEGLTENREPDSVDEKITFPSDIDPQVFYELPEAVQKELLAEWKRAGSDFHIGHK
Procedure, shortened: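 Pol iota at 10 nM preincubated 15 min with compounds at room temperature; reaction started with fluorescent substrate, 50 nM final. Fluorescence read kinetically at 0 and 10 min; buffer-only wells as negative control.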
Potency is the fitted concentration of half-maximal effect.

Row | Compound | activity, negative = inhibition | Potency
1 | Cc1ccc(CCNC(=O)C2CCN(c3nnc(-n4cccc4CNc4ccc(C)cc4)s3)CC2)cc1 | 11.6% (inactive) | –
2 | Cc1ccc2nc(COc3cccc(NC(=O)Nc4ccc(C)c(Cl)c4)c3)cc(=O)n2c1 | 15.8% (inactive) | –
3 | CC1=C(C)C(=O)OC(C(C)C2CCC3C4CC=C5CC(OC6OC(COC7OC(CO)C(O)C(O)C7O)C(O)C(O)C6O)CC(O)C5(C)C4CCC23C)C1 (configuration not stated) | -19.9% (inactive) | –
4 | CC(/C=C/C1(O)C(C)CC(=O)CC1(C)C)OC1OC(CO)C(O)C(O)C1O (configuration not stated) | – | 79.4 µM (active)
5 | Cc1c(C)n(Cc2ccc(Cl)cc2)c2ccc(C(=O)NCCc3ccc(S(N)(=O)=O)cc3)cc12 | -6.81% (inactive) | –
6 | CCc1ccc(S(=O)(=O)c2nnn3c2nc(NCc2ccccc2OC)c2cc(Cl)ccc23)cc1 | 26.5% (inactive) | –
7 | COc1ccc(-n2nc(C(=O)NCCc3ccc(Cl)cc3)c3c4ccccc4n(C)c3c2=O)cc1Cl | 21% (inactive) | –
8 | CCCCCCCNc1ccc(/C=C/c2ccnc3ccccc23)cc1 | 34.6% (inactive) | –
9 | CCCOC(=O)c1c(NC(=O)c2cc3nc(-c4ccc(OC)cc4)cc(C(F)(F)F)n3n2)sc2c1CCCC2 | -29% (inactive) | –
10 | O=C(CN1C(=O)COc2ccccc21)Nc1ccc(F)cc1 | 25.2% (inactive) | –
11 | N#Cc1ccc[n+](CC(=O)c2ccc(F)cc2)c1 | 8.91% (inactive) | –
12 | Cc1ccccc1CN1CCC(CNC(=O)c2c(C)oc3ncnc(N4CCCCC4)c23)CC1 | -25.9% (inactive) | –
13 | CCCCC(CCCC)c1ccc(C=Nc2ccc(/C=C/c3ccnc4ccccc34)cc2)cc1 | -7.99% (inactive) | –
14 | CN(C(=O)COC(=O)c1cc(-c2ccco2)nc2ccccc12)C1CCS(=O)(=O)C1 (configuration not stated) | – | 3.55 µM (active)
15 | Cc1nn2c(=O)cc(COC(=O)CNC(=O)c3ccc(F)cc3)nc2s1 | -5.5% (inactive) | –
16 | C=C(C)C(=O)O[C@H]1C/C(C)=C\C(=O)/C=C(\C)[C@H](O)[C@@H]2OC(=O)C(=C)[C@@H]21 | – | 35.5 µM (active)
17 | Cc1ccc(NC(=O)CN2C(=O)C(c3ccc(F)cc3)=NC23CCCCCC3)c(C)c1 | – | 44.7 µM (active)
18 | Cc1ccc(CNC(=O)CSC2=Nc3ccccc3C3=NC(C)C(=O)N23)cc1 (configuration not stated) | -0.464% (inactive) | –
19 | CC(CNC(=O)c1ccc(N)cc1)NC(=O)c1ccc(N)cc1 (configuration not stated) | 34.8% (inactive) | –
20 | CCOc1ccccc1NC(=O)CN1CCN(S(=O)(=O)c2ccc(Br)cc2)CC1 | 3.35% (inactive) | –
21 | COc1cccc(NC(=O)CN2C(=O)c3ccccc3Sc3ncccc32)c1 | 187% (inactive) | –
22 | O=C(CCc1nnc2ccc(NCc3ccco3)nn12)Nc1cc(F)ccc1F | -12.4% (inactive) | –
